# Screening data deposited in PubChem by National Center for Advancing Translational Sciences (NCATS).
# Rows were chosen to be rich in hits. Some 1.2% of all compounds tested hit in one or more screens of this group.
# BRCA1 expr act: increases BRCA1 expression | MCF7-BRCA1-FFLuc reporter, luminescence, 48 h; response scale: scaled: vehicle 0%, 10 µM genistein 100% | Potency, µM (series often up to 46.1 µM), inactives show at the highest dose activation, hits mostly activators | 1.1% of 380,000 active | AID 624202; note: nearly all actives have a fitted effect of over 80% in size
#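 MCF7 cells carrying a BRCA1-firefly luciferase reporter (2000 cells/well, phenol-red free MEM) were attached for 2 h at 37 °C, then given compounds for 48 h. Luminescence was read 15 min after luciferase reagent; activity normalized to genistein (10 microM) and DMSO.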
# B2AR arrestin: recruits beta-arrestin to the human beta2-adrenergic receptor; P07550; beta-arrestin recruitment to beta2AR, cell-based reporter; Potency, µM (top dose mostly 46.1 µM), inactives show at the highest dose activation, usual class: activators; 0.02% of 330,000 active;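 note: 0% = DMSO controls and full agonism = EC100 isoproterenol or metaproterenol; nearly all actives have a fitted effect of over 65% in size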
# Mito fusion act: inhibitors of mitochondrial division or activators of mitochondrial fusion; S. cerevisiae fusion-defective mutant growth rescue, CellTiterGlo 48 h; Potency, µM (highest dose often 46.1 µM), for inactives: top-dose growth rescue (activation), actives largely listed as activators; 0.23% of 320,000 active; AID 485298; note: % of control where 0% means no effect; nearly all actives have a fitted effect of over 45% in size
#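 S. cerevisiae fusion-defective temperature-sensitive mutants (e.g. fzo1-1, mgm1-5) grown 48 h at 37C in YPEG (ethanol/glycerol non-fermentable) medium with 23 nl compound per well; growth rescue read as CellTiterGlo luminescence.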
# ERG Ets-DNA blk: blocks human ERG Ets domain binding to DNA | P11308 | fluorescence polarization, His-ERG Ets domain / labelled DNA | Potency, µM (titrated, usually from 76.9 µM), inactives show at the highest dose FP activity, negative = inhibition, usual class: inhibitors | 0.028% of 370,000 active | AID 624246; active = well fitted inhibition curve with a large enough effect in the polarisation, with a control signal flat; inconclusive = small, poorly fitted or top-dose-only effect, or effect the other way, or a change in a side signal; inactive = no such curve, though single readings can be large or run the other way; the % refers to the polarisation;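 note: polarization taken with two DNA probes labelled with fluorescein and Texas red; % of control where 0% means no effect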
# Target sequence (P11308 whole entry, looked up, the tested form may be a part): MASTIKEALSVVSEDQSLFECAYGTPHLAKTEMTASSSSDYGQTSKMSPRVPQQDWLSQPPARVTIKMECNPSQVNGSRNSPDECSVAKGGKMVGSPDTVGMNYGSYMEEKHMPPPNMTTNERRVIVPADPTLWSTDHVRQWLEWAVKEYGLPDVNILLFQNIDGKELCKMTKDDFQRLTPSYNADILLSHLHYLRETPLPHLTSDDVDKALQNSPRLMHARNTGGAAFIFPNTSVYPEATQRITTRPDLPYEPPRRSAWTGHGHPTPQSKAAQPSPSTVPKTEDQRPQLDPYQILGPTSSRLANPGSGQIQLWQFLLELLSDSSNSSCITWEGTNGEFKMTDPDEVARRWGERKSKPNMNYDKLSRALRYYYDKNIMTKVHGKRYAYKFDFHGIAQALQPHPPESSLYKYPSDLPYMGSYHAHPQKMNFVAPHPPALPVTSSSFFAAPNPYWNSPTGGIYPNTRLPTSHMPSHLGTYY
#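 His-tagged ERG Ets domain (1 uM in the protein solution; 300mM KCl, 50mM Tris-HCl, 1mM EDTA, 1mM DTT, pH 7.5) received compound, then a probe mix of 5 nM fluorescein-DNA and 100nM Texas-615-DNA. Fluorescence polarization was read for both dyes.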
# Active calls of the source: *; ? = inconclusive; . = no result given. Unless noted, calls come from the whole dose curve; as a rule, active = well fitted curve in the direction sought with a large enough effect; inconclusive = small, poorly fitted or top-dose-only effect, or another doubt; inactive = no such curve, though single readings can be large; an effect the other way counts as inactive or inconclusive. Potency is the fitted concentration of half-maximal effect.
SMILES,BRCA1 expr act,B2AR arrestin,Mito fusion act,ERG Ets-DNA blk
O=C(Nc1nccs1)c1ccc(Br)s1,10µM*,-0.2%,-13.3%,-1.6%
O=C(NCCCn1cccn1)c1cc(COc2ccccc2)on1,11.2µM*,.,.,.
COc1ccccc1-c1nc2c(c(SCC(=O)Nc3ccccc3F)n1)Cc1c(CO)cnc(C)c1O2,.,.,.,0.3%
COc1ccc(-c2cc(=O)oc3c4c(ccc23)OCN(Cc2ccccc2)C4)cc1,.,.,.,3.5%
COc1cc2nc(N3CCCCC3)nc(NC3CCN(Cc4ccccc4)CC3)c2cc1OC,-58.6%,.,.,.
Cc1onc(-c2ccccc2)c1C(=O)N/N=C/c1ccc([N+](=O)[O-])s1,-96.8%,0.1%,11.2µM*,.
COc1ccc2cc(C3=CC(=O)CC(C)(C)C3=O)ccc2c1,12.6µM*,.,.,.
CCc1cccc(NC(=O)C2CCCN(c3ncnc4onc(-c5ccc(F)cc5)c34)C2)c1 (stereo not drawn),.,.,.,0.7%
Cc1ccc(-c2nc3ccc(Br)cn3c2Cc2cccc(F)c2)cc1,3.16µM*,.,.,.
COc1cccc2cc(C(=O)CS(=O)(=O)c3ccc(C)cc3)c(=O)oc12,-5.4%,0.1%,-10.6%,1.6%
COc1ccc(-n2nc(C(=O)NCC(=O)N3CCN(c4ccccc4F)CC3)c3ccccc3c2=O)cc1,?,-0.1%,2.3%,0.3%
Cc1ccc(Cl)cc1NC(=O)CSC1=Nc2ccccc2C2=NC(Cc3ccccc3)C(=O)N12 (stereo not drawn),.,.,.,-3.6%
COc1ccc(CNC(=O)c2oc3c(c2C)-c2nn(Cc4ccccc4Cl)cc2CC3)cc1,.,.,.,-5.9%
COc1ccc(OC)c(S(=O)(=O)NCCc2sc(-c3ccc(C)cc3)nc2C)c1,-4.3%,.,.,-0.1%
CCn1cc(S(=O)(=O)CC(=O)Nc2ccc3c(c2)OCCO3)c2ccccc21,1.9%,-0.4%,1.7%,-0.3%
CC(/C=C/c1ccc(O)cc1)=N/O,12.6µM*,-0.1%,4.0%,2.1%
Cc1ccc(C2=CC(=O)C[C@H](c3ccc4c(c3)OCO4)C2)cc1,0.0%,-0.5%,3.98µM*,-9.4%
O=c1ccc2c(OCCCCc3ccccc3)c3ccoc3cc2o1,.,.,5.17µM*,.
CCCNC(=O)c1noc2c1CCc1ccccc1-2,47.6%,-1.0%,3.7%,1.4%
Cc1[nH]nc(SCC(=O)N2CCCCC2)c1[N+](=O)[O-],21.2%,0.1%,3.1%,3.1%
OC[C@H]1O[C@H](n2cnc3c(N[C@H]4CCC[C@@H]4O)ncnc32)[C@H](O)[C@@H]1O,.,.,-30.1%,.
Cc1cc(NC2CCCCC2)nc(-n2nc(C)cc2C)n1,.,.,14.6µM*,.
CC(=O)N1c2ccc(S(=O)(=O)NCCC(=O)Nc3ccc(C)cc3Br)cc2CC1C (stereo not drawn),.,.,.,0.4%
O=C1NC(=O)C(Cc2cccc(Oc3ccccc3)c2)S1 (stereo not drawn),45.8%,3.1%,11.2µM*,2.0%
O=C(c1ccncc1)N(c1ccc2oc3c(c2c1)CCCC3)S(=O)(=O)c1ccc(F)cc1,-88.6%,-0.6%,17.8µM*,4.1%
SMILES,BRCA1 expr act,B2AR arrestin,Mito fusion act,ERG Ets-DNA blk
Cc1cc(NC(=O)CCn2c(=O)c3cccn3c3cccnc32)ccc1Br,.,.,.,-12.0%
O=Cc1ccc(OCc2ccc3ccccc3c2)cc1,4.47µM*,-0.2%,0.9%,3.6%
O=C(O)c1cc2cccc([N+](=O)[O-])c2[nH]1,0.0%,.,.,.
CC(C)c1nnc(NC(=O)COc2ccccc2[N+](=O)[O-])s1,10µM*,0.3%,2.2%,-2.5%
CCCCNC(=O)CCC(=O)Nc1ccc2nc(N3CCOCC3)cc(C)c2c1,3.98µM*,-0.8%,3.2%,4.4%
O=C1COc2ccc(OCc3ccc(F)cc3)cc21,2.82µM*,-0.2%,-5.7%,-4.4%
COc1ccc(C(=O)c2ccsc2N)cc1,11.2µM*,9.5%,11.3%,8.9%
O=[N+]([O-])c1ccc(N2CCN(c3ccccc3)CC2)nc1,24.1%,4.2%,29.5%,5.0%
COc1cccc(Nc2nc3ccc(OC)cc3s2)c1,4.47µM*,0.1%,-3.3%,6.3%
O=C(c1cc(COc2ccc(F)cc2Cl)on1)N1CCc2ccccc2C1,17.9%,-0.8%,0.0%,2.9%
COc1ccc(N2CCN(S(=O)(=O)c3ccc4c(c3)CC(C)N4C(C)=O)CC2)cc1 (stereo not drawn),.,.,.,-2.0%
CC(=O)Nc1cccc(C(=O)OCC(=O)NC(=O)C2CCCCC2)c1,2.7%,.,.,.
NS(=O)(=O)c1ccc(N=NN2CCCCC2)cc1,10µM*,-0.8%,0.2%,0.7%
COc1ccc(-c2nnc(SCc3ccccc3F)o2)cc1,?,-0.4%,20.5%,15.3%
Cc1ccc2nc(N(Cc3cccnc3)C(=O)C3CCCCC3)sc2c1,.,.,.,2.3%
CN(C(=O)Cn1c(=O)n(Cc2ccc(C(=O)NCc3ccc4c(c3)OCO4)cc2)c(=O)c2ccccc21)c1ccccc1,1.2%,.,.,0.9%
COC(=O)c1ccc(-n2c(C)cc(C(=O)CSc3cccc[n+]3[O-])c2C)cc1,-5.7%,0.1%,-8.2%,3.2%
COc1ccc(NC(=O)c2ccc3nccnc3c2)cc1,2.82µM*,-0.4%,-1.4%,13.0%
O=C(Cc1cccs1)Nc1ccc(F)c(F)c1,31.0%,-0.4%,1.0%,5.8%
Cc1nc2ccc(NC(=O)CS(=O)(=O)c3ccc(F)cc3)cc2s1,11.2µM*,?,-14.4%,-1.6%
CCN(C(=O)c1cc2c(=O)n3ccccc3nc2n1C)C1CCCCC1,50.3%,-0.5%,5.2%,8.3%
COCCNC(=O)CN1C(=O)COc2ccc(S(=O)(=O)N3CCCC3)cc21,25.3%,.,.,-1.3%
CC(C)NC(=O)CSc1nc(-c2ccccc2)cs1,10µM*,0.1%,22.5%,3.4%
O=C(CCSc1ccccc1)Nc1nc2c(s1)CCCC2,11.2µM*,-0.2%,12.1%,-2.3%
c1ccc(-c2cnnc(N3CCCCC3)n2)cc1,7.94µM*,0.4%,3.0%,-8.2%
SMILES,BRCA1 expr act,B2AR arrestin,Mito fusion act,ERG Ets-DNA blk
COc1ccc(C(=O)Nc2ccccc2C(=O)Nc2cccc(C)n2)cc1,57.6%,-0.6%,-0.8%,-3.9%
Cc1c(C(=O)N2CCN(C)CC2)oc2ccc(Br)cc12,12.6µM*,5.5%,-1.2%,5.6%
COc1cccc(/C=N/Nc2snc(SC)c2C#N)c1O,-29.5%,0.0%,5.01µM*,9.6%
O=C(Nc1ccc(Nc2ccccc2)cc1)c1ccc(Cl)cc1,-4.3%,.,.,-6.7%
O=C(NCCCCCCNC(=O)c1cncc(O)c1)c1cncc(O)c1,-5.6%,-0.2%,7.94µM*,-5.8%
Cc1nn(CC(=O)Nc2ccccc2F)c(=O)c2c(C)n(-c3ccc(Cl)cc3)nc12,.,.,.,6.4%
Cc1cc(NC(C)c2ccccc2)n2ncc(-c3ccccc3)c2n1 (stereo not drawn),6.31µM*,0.8%,-4.0%,6.9%
CC(C)C(=O)Nc1ccc(C(=O)c2ccccc2)cc1,11.2µM*,-0.3%,15.8%,7.8%
CCOc1ccc(-c2cn(-c3ccc(OC)cc3)c(SC)n2)cc1,11.2µM*,2.3%,10.7%,-6.7%
CC(=O)N1CCN(c2ccc(NC(=O)c3cc4ccccc4o3)cc2)CC1,64.6%,-0.8%,-2.2%,4.7%
CC(=O)NCCN=C(C)c1sc2ccccc2c1O,12.6µM*,-0.1%,-0.6%,7.3%
CCc1ccc(NC(=O)c2ccc3nc(N)sc3c2)cc1,11.2µM*,0.2%,?,3.9%
